# Only some compounds are listed: those with a hit (about 27% of all), similar ones and a draw of the others.
# CYP2C19 act: cytochrome P450 2C19 (human) activation. P33261. recombinant CYP2C19, luciferin-H EGE luminescence; hits give high values; 0 = fully inhibited enzyme, 1 = untreated enzyme. activation factor at 5 µM. 96,000 tested, under 10 active;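 active = activation factor of at least 2 at 5 µM in the primary screen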;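 also: 0 = wells with 2.5 mM tranylcypromine and 1 = vehicle-only wells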
# Cav3 T inh: blocks human Cav3.2 T-type calcium channel; O95180; Cav3.2-expressing cells, Fluo-4 calcium fluorescence FDSS; hits give low values; B-score at 10 µM; 100,000 compounds, 4% hits; AID 449739;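 active = single-dose well whose peak fluorescence ratio is a statistical outlier from its plate by either plate-standardised score or position-corrected B-score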
# CYP2C9 inhib: blocks human cytochrome P450 2C9; CYP2C9 Supersomes, luciferin-H conversion, luminescence; inhibition, % at 5 µM; 96,000 compounds, 20% hits; AID 777;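 active = blocking of liver enzyme CYP2C9 beyond about 50% at 5 µM, limit read from the data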
# Target sequence (P11712 whole entry, looked up): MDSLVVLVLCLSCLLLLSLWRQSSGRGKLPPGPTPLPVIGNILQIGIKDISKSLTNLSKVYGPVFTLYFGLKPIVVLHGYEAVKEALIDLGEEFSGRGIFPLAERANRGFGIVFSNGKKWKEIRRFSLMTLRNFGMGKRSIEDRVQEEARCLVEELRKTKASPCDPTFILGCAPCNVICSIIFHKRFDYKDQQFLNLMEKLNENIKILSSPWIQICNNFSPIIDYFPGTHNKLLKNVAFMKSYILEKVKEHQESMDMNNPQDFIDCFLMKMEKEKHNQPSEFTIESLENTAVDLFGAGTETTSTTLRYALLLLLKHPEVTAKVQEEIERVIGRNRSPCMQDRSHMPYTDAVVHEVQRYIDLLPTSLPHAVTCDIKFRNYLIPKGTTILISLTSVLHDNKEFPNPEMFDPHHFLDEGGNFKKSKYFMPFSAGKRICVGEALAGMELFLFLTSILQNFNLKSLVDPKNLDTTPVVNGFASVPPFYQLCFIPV
# CYP2C19 inh: blocks human cytochrome P450 2C19 | 96,000 compounds, 21% hits | inhibition, % at 5 µM | CYP2C19 Supersomes, luciferin-H EGE luminescence, 30 min;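 active = CYP2C19 inhibition above a set limit at 5 µM in the primary screen, cut at about 50% in these data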;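 also: plate controls were negative control wells for no effect and 2.5 mM tranylcypromine positive control for full effect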
# CYP2C9 act: increases human cytochrome P450 2C9 activity; activation factor at 5 µM; 96,000 compounds, 1.4% hits; P11712; recombinant CYP2C9, luciferin-H conversion, luminescence; hits give high values; factor 1 = untreated enzyme, 0 = blocked; AID 1024;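 active = activation factor of 2 or more for CYP2C9 at a 5 µM dose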;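 also: 0 = sulfaphenazole-blocked wells and 1 = vehicle-only wells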
# * hit, by the source's call; / = not tested or not shown.
SMILES,CYP2C19 act,Cav3 T inh,CYP2C9 inhib,CYP2C19 inh,CYP2C9 act
CCOC(=O)C(NC(=O)c1ccc(F)cc1)(Nc1nnc(C)s1)C(F)(F)F (stereo unspecified),0.9,0.451,-1.7,14.4,1
CCOc1ccccc1NC(=O)Cn1nnc(-c2ccc(OCC)c(OCC)c2)n1,0.1,/,85.0*,88.6*,0.2
CCOC(=O)C1CCN(S(=O)(=O)c2cccc(-c3cn4cc(Cl)ccc4n3)c2)CC1,0.2,0.136,67.4*,76.3*,0.3
COC(=O)c1ccc(NC2=CC(=O)CC(C)(C)C2)cc1,0.7,0.685,50.8*,28.7,0.5
Cc1[nH]n(-c2ccccc2)c(=O)c1C1(C(F)(F)F)C(=O)N(c2ccc(F)cc2)C2=C1C(=O)CC(C)(C)C2 (stereo unspecified),0.7,2.06,77.6*,26.3,0.2
CSc1nc(Cl)c(Cc2ccc(OC(C)C)cc2)c(N2CCOCC2)n1,0.6,-0.551,61.8*,45.0,0.4
COc1cc(C2C3C(=O)N(c4ccc(F)cc4)C(=O)C3ON2c2ccccc2)ccc1O (stereo unspecified),0.6,0.471,53.3*,41.8,0.5
COc1ccc(S(=O)(=O)NCc2ccccc2)cc1,0,0.826,-72.8,96.6*,1.7
O=C(NC1CCCc2ccccc21)C1CCCN(S(=O)(=O)c2cnc[nH]2)C1 (stereo unspecified),0.1,0.312,59.7*,91.6*,0.4
Cc1ccc(Oc2ccccc2/C=N/O)cc1,0.2,-0.538,39.5,82.3*,0.6
Cc1nnc(SCC(=O)Nc2nccs2)[nH]c1=O,1,1.31,-12.0,4.4,1.1
COc1cccc(NC(=O)CSc2nccn2-c2cccc(OC)c2)c1,0.4,/,26.3,61.0*,0.7
COc1ccccc1NC(=O)c1nnn(Cc2ccccc2)c1NC(=O)C(F)(F)F,0.6,-7.74*,71.0*,44.7,0.3
C=CCn1c(SCC(=O)NCc2ccc3c(c2)OCO3)nnc1C1CCCCC1,0.5,0.0294,57.8*,52.7*,0.4
CC1CN(C(=O)C(C)Sc2nc3ccccc3s2)CC(C)O1 (stereo unspecified),0.1,0.149,44.2,93.6*,0.6
Cc1ccc(NC(=O)CCn2cccc2)cc1C,0.1,0.604,9.2,85.4*,0.9
O=C(CCc1ccccc1)N1CCN(CCO)CC1,0.9,1.19,6.3,6.6,0.9
CCOC(=O)CN1C(=O)C(O)(CC(=O)c2cccc(OC)c2)c2ccccc21 (stereo unspecified),0.4,0.0373,27.7,62.8*,0.7
O=C(O)c1ccc(Cl)c(NC(=O)C2CCCN2S(=O)(=O)c2cccc3nsnc23)c1 (stereo unspecified),1.2,1.14,-4.2,-19.3,1
Cc1ccc(-c2noc(CCC(=O)NCCCN3CCN(c4ccc(F)cc4)CC3)n2)cc1,0.4,-1.4,69.5*,57.4*,0.3
Cc1ccc(-c2nc3cccnc3s2)cc1NS(C)(=O)=O,/,1.05,/,/,/
COc1ccc(OC)c(S(=O)(=O)Nc2ccc(F)cc2)c1,0.5,0.125,3.2,51.7*,1
COc1ccc(NC(=O)c2ccc(COc3ccccc3Br)o2)cc1OC,0.6,-1.59,73.1*,36.5,0.3
O=C(Oc1ccc2ccccc2c1)c1ccccc1,1,-0.219,13.7,-2.6,0.9
COc1ccc(C2CC(=O)c3ccccc3O2)cc1 (stereo unspecified),/,-0.152,/,/,/
SMILES,CYP2C19 act,Cav3 T inh,CYP2C9 inhib,CYP2C19 inh,CYP2C9 act
Cc1c(=O)n(OCc2ccccc2F)c2ccccc2[n+]1[O-],0.8,-0.306,-4.2,19.7,1
Cc1cccc(Oc2ccccc2N)c1,0.7,0.253,-22.1,34.1,1.2
CCOC(=O)Cn1c(CN(Cc2ccccc2)Cc2ccccc2)nc2c1c(=O)n(C)c(=O)n2C,0.2,-4,98.9*,83.3*,0
CCOC(=O)N1CCC(NC(=O)C2CCN(S(=O)(=O)c3cccs3)CC2)CC1,0.9,1,22.0,8.7,0.8
CC12CCC(C(=O)NCc3ccc4c(c3)OCO4)(CC1=O)C2(C)C (stereo unspecified),0.5,0.356,3.1,47.3,1
O=c1c2ccccc2nnn1CSc1nnc(-c2ccco2)o1,0.6,-2.21,38.9,35.3,0.6
Cc1cc(Nc2ccc(C)c(Br)c2)n2nc(C)nc2n1,/,0.131,/,/,/
Cc1cccc(NC(=O)CN2C(=O)COc3ccc(Cl)cc32)c1,0.3,-3.5,17.6,71.9*,0.8
Cc1nc(-c2cccc(S(=O)(=O)N3CCC(C)CC3)c2)cs1,0.8,-3.44,40.7,20.5,0.6
CCOC(=O)c1oc2cccc(OC(C)=O)c2c1C,0.2,0.0639,-22.7,76.0*,1.2
CC(CCc1ccccc1)NC(=O)C1CCN(C(=O)c2sccc2-n2cccc2)CC1 (stereo unspecified),0.3,-0.0287,77.5*,72.0*,0.2
Cc1ccc(S(=O)(=O)N2CCOCC2)cc1NC(=O)COC(=O)CSc1ccc(Br)cc1C,0.6,-0.115,-34.8,41.0,1.3
CCn1nc(C(=O)Nc2cccc(C(F)(F)F)c2)c(Cl)c1Cl,0.9,0.872,-1.3,8.6,1
COC(=O)c1ccc(/C=N/OCC(=O)NC2CCCC(C)C2C)cc1 (stereo unspecified),0.8,-1.8,40.2,22.6,0.6
CN(C)c1cc(-c2ccccc2)nc(N)n1,0.7,1.23,13.7,31.8,0.9
Cc1occc1-c1nnc(SCC(=O)Nc2ccccc2)n1CCc1ccccc1,0.1,-3.75,84.7*,92.0*,0.2
Clc1ccc(OCCCNCc2ccccc2)c(Br)c1,0.4,-0.0699,1.6,63.0*,1
Cc1c(NS(=O)(=O)c2ccc3c(c2)c(=O)n(C)c(=O)n3C)c(=O)n(-c2ccccc2)n1C,1,/,5.7,0.6,0.9
CCC1Sc2ccccc2N(CC(=O)NCc2ccc3c(c2)OCO3)C1=O (stereo unspecified),0.3,-0.0445,40.1,71.8*,0.6
c1ccc(Cc2nn3c(COc4ccccc4)nnc3s2)cc1,0.3,-1.26,32.4,66.2*,0.7
CCc1ccc(CN2CCN(C(=O)c3cccc(OC)c3OC)CC2)cc1,/,0.387,/,/,/
O=C1c2ccccc2-c2onc3c(Oc4ccccc4)cc(O)c1c23,0.9,/,67.8*,6.2,0.3
CC1(C)NC(=O)N(CCOCCOc2ccc3ccccc3c2Br)C1=O,0.1,-0.461,-3.6,87.8*,1
CC(C)(C)C(=O)NC(Nc1cccc2cccnc12)C(Cl)(Cl)Cl (stereo unspecified),0.5,/,54.1*,53.7*,0.5
Cc1ccc(-c2nnc(SCC(=O)N3CCCC3)o2)cc1,0.9,0.198,8.6,11.8,0.9
CCNc1cccc2c1C(=O)N(C)C2=O,0.9,-4.09*,-8.4,8.0,1.1
Clc1ccc(-c2ccc(/C=N/Nc3cc(N4CCOCC4)nc(N4CCOCC4)n3)o2)cc1,/,0.208,/,/,/
O=C(NCc1nc2ccccc2[nH]1)C1=C[C@@H](c2ccccc2)C[C@@H](OCCCCO)O1,/,-1.59,/,/,/
O=C(Nc1ccccc1)c1nnn(Cc2ccccc2)c1NC(=O)C(F)(F)F,0.4,-8.4*,86.4*,56.9*,0.1

# Assay outcomes (PubChem BioAssay)
